Wnt act – activates Wnt/beta-catenin signaling in a reporter cell assay. AID 743398. activator, plate reader. 300,000 compounds, 1.2% hits. activation, % at 9.35 µM; in the data active = activation above about 30%, passing the limit was not always enough; inconclusive = no clear call, values can overlap the other calls;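 also: 0% = neutral control wells and 100% = positive control wells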
MITF act – MITF TRPM1 promoter activation in melanoma cells; 300,000 compounds, 0.75% hits; activation, % at 12.5 µM; SK-MEL-5 TRPM1-promoter luciferase, 24 h; % of positive control, neutral wells = 0;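 active = mean activation of at least 80% with every replicate also reaching 80%; inconclusive = mean reaches 80% but some replicate falls short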;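 also: 0% = neutral control wells and 100% = parthenolide positive control wells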
EWS-Fli block – inhibitors of EWS/Fli oncoprotein transcriptional activity; A673 NR0B1-luciferase reporter, viability-normalised; inhibition, % at 12.6 µM; 350,000 compounds, 0.67% hits; AID 651661;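 active = mean inhibition of at least 50% after viability correction, with every replicate also passing that limit; inconclusive = mean reaches 50% but only one of two replicates passes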;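 also: firefly luciferase signal divided by Alamar Blue viability fluorescence both relative to DMSO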
PAX8 reporter – PAX8 transcriptional activity inhibition; RMG-I TPO-luciferase reporter, SteadyGlo, 24 h; inhibition, % at 12.6 µM; 360,000 compounds, 1.2% hits;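 active = mean replicate inhibition at least 60% with every replicate also reaching 60%; inconclusive = only one of the two criteria is met; inactive = mean below 60% and not all replicates reaching 60%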;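 also: luciferase light reporting Pax8 driven TPO promoter activity; plate controls were median of neutral control wells for no effect and mitoxantrone controls for full effect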
MITF TRPM1 inh – inhibitors of MITF-driven TRPM1 promoter in melanoma cells | SK-MEL-5 TRPM1 promoter luciferase, 24 h | inhibition, % at 12.5 µM | 330,000 compounds, 0.83% hits | AID 488899;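 active = mean inhibition across replicates of 60% or more, whatever share of single replicates reaches that level; inconclusive = some that reach 60%, reason not given; inactive = mean inhibition across replicates below 60%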
esBAF inh – blocks esBAF chromatin remodeling in mouse ES cells. Bmi1-luciferase knock-in reporter, 24 h; 100% = twice the neutral-well signal. reporter increase, % at 12.5 µM. 350,000 compounds, 2% hits. AID 602393; in the data active = activation above about 40%; inconclusive = no clear call, values can overlap the other calls;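 also: 0% = median of the plate's neutral control wells and 100% = double that signal; a rise in the Bmi1 reporter signal indicates esBAF inhibition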
* marks the source's active call; other numbers are inactive results; ? = inconclusive; . = no result shown. Rows were chosen to be rich in hits. Some 4% of all compounds tested hit in one or more screens of this group.

SMILES	Wnt act	MITF act	EWS-Fli block	PAX8 reporter	MITF TRPM1 inh	esBAF inh
CCCC#Cc1ccc(CC[C@H]2O[C@H]3CC[C@@H](CO)O[C@H]3C[C@H]2NS(=O)(=O)c2ccccc2)cc1	.	.	.	10.6	.	.
O=C(Nc1ccc(N2CCN(C(=O)c3ccccc3)CC2)cc1)c1ccc2c(c1)OCCO2	0.2	-11.9	-5.7	-23.2	12.8	26.2
O=C(Nc1ccc(N2CCCCC2)cc1)c1ccc([N+](=O)[O-])o1	-6.0	-50.8	-1.4	16.3	52.2	15.7
CC(=O)O[C@H]1C(=O)[C@]2(C)[C@H]([C@H](OC(=O)c3ccccc3)[C@]3(O)C[C@H](OC(=O)[C@H](O)[C@@H](NC(=O)c4ccccc4)c4ccccc4)C(C)=C1C3(C)C)[C@]1(OC(C)=O)CO[C@@H]1C[C@@H]2O	-8.8	-28.6	61.2*	40.4	29.8	-6.1
CCNC(=O)[C@@H]1[C@@H](CO)[C@@H]2Cn3c(ccc(C4=CCCCC4)c3=O)[C@H]1N2CCC(F)(F)F	.	.	0.5	.	.	.
COc1ccccc1-c1noc(-c2ccncc2)n1	0.4	34.6	.	.	-36.7	45.8*
OC[C@H]1[C@@H](c2ccc(-c3ccc(F)cc3)cc2)[C@H]2CN(CCC(F)(F)F)CCCCN21	.	.	.	-5.2	.	.
CCCC(=O)n1nc(-c2ccc(C)cc2)nc1NCc1ccco1	47.0*	51.1	-86.9	-137.0	-53.8	.
O=[N+]([O-])c1ccc(O)c(/C=N/Nc2ccccn2)c1	-7.9	-64.8	20.3	71.4*	64.7*	.
COCC(=O)N(C)C[C@H]1Oc2cc(-c3ccc(C)cc3)ccc2S(=O)(=O)N([C@@H](C)CO)C[C@@H]1C	.	.	-4.6	.	.	-5.7
O=C(N/N=C\c1ccc(F)cc1)c1csnn1	.	26.0	.	.	-24.8	44.1*
CCC(=O)N1[C@@H]2c3ccc(C4=CCCC4)c(=O)n3C[C@@H]2[C@@H](CO)[C@@H]1C(=O)NCc1ccc(F)cc1	.	.	1.9	.	.	-2.5
CC(NCCN(C)C)C1CCC2C3CCc4cc(O)ccc4C3CCC12C (stereo unspecified)	-1.6	-87.3	43.8	15.2	86.1*	.
O=C(c1ccco1)N1CCN(Cc2ccc(F)cc2)CC1	-0.4	-4.6	-6.6	9.6	6.5	5.7
Cn1c2ccccc2c2nnc(NN)nc21	-1.3	-23.3	11.3	15.7	20.6	5.0
Cc1cc(Sc2nnc(/N=C/N(C)C)s2)c2ccccc2n1	0.8	.	4.9	85.4*	35.3	.
O=[N+]([O-])c1ccc(Cc2nnc(-c3ccccc3Cl)o2)cc1	4.3	102.8*	-56.1	-169.4	-108.5	-5.5
Cc1ccn2cc(-c3cnoc3C)nc2c1	-0.1	33.6	.	-107.1	-31.1	24.3
CN(C(=O)COC(=O)c1cccnc1Cl)C1CCCCC1	-0.4	49.7	-12.8	-98.3	-47.0	55.8*
Cc1ccc(C(=O)Nc2sc3c(c2C(=O)O)CCCC3)o1	9.8	9.9	.	-2.6	-6.8	.
CO[C@H]1CN(C)C(=O)c2ccc(NC(=O)c3ccc4c(c3)OCO4)cc2OC[C@@H](C)NC[C@H]1C	.	.	-4.4	-15.0	.	-1.8
CC(C)c1ccc(/C=N/N2CCCCC2)cc1	45.4*	97.8*	-127.3	-51.5	-98.1	.
CCc1ccc(NC(=O)C(=O)c2ccccc2NC(C)=O)cc1	42.5*	.	-86.7	-161.6	.	26.6
CO[C@@H]1CN(C)C(=O)c2cc(NS(C)(=O)=O)ccc2OC[C@H](C)N(S(C)(=O)=O)C[C@@H]1C	.	.	4.7	-9.5	.	.
CC(C)NC(=O)Nc1ccc2c(c1)C(=O)N(C)[C@H]1CC[C@H](CC(=O)Nc3ccccc3Cl)O[C@@H]1CO2	.	.	-1.5	-0.3	.	0.0
SMILES	Wnt act	MITF act	EWS-Fli block	PAX8 reporter	MITF TRPM1 inh	esBAF inh
CC(C)NC(=O)Nc1cccc2c1O[C@H](CN(C)S(=O)(=O)c1cccs1)[C@@H](C)CN([C@@H](C)CO)C2=O	.	.	-1.0	.	.	1.1
O=C(Nc1ccc(N2CCCC2)cc1)c1ccc(Br)o1	.	84.1*	.	.	-73.2	-3.7
Cc1cc(=O)oc2cc(NC(=O)C(C)Oc3ccc(F)cc3)ccc12 (stereo unspecified)	1.8	22.4	-3.1	-4.1	-21.7	2.9
COc1ccc(C2CC(C)(c3ccc(OC)cc3)Nc3ccccc3N2)cc1 (stereo unspecified)	48.8*	.	-54.2	-129.5	-0.6	?
CCCCc1c(C)nn(-c2nnc3c4ccccc4n(C)c3n2)c1C	.	48.6	.	.	-42.8	47.8*
O=C(C[C@H]1C=C[C@@H](NC(=O)Cc2cccnc2)[C@@H](CO)O1)Nc1ccc(-c2ccccc2)cc1	.	.	-2.3	.	.	.
Cc1ccc(S(=O)(=O)N[C@@H]2CC[C@@H](CCn3cc(-c4cccc(F)c4)nn3)O[C@@H]2CO)cc1	.	.	-4.8	2.6	.	0.9
CCCCCOP(=O)(c1ccccc1)c1ccccc1	0.1	-3.6	8.7	95.2*	4.9	.
Nc1nonc1C(=O)N/N=C/c1ccc(Br)o1	-1.5	.	6.2	-3.0	7.5	.
COc1ccc(NC(=O)N(C)C[C@@H]2Oc3c(NS(=O)(=O)c4ccccc4)cccc3C(=O)N([C@@H](C)CO)C[C@H]2C)cc1	.	.	-5.1	-17.4	.	0.0
CCCCNC(=O)c1sc2nc(C)cc(COC)c2c1-n1cccc1	-3.7	7.6	.	5.0	-2.0	-6.2
CC(C)C(OC(=O)c1ccccc1)c1nccc2ccccc12 (stereo unspecified)	0.2	57.7	-40.2	-25.6	-57.2	71.7*
CCC(=O)NC1=C(Cl)C(=O)C(NC(=O)CC)=C(Cl)C1=O	2.2	-15.6	25.0	85.7*	23.2	8.9
CN(C)c1cccc(F)c1C(=O)NC(=O)Nc1ccc(Cl)cc1	-11.4	.	52.9*	.	8.4	.
CC(C)(C)c1cc(C(=O)NNC(=O)c2ccc(C(F)(F)F)cc2)no1	48.5*	5.3	2.0	4.3	-5.5	3.1
COc1ccc(C(=O)CCc2ccc(OC)c(OC)c2)cc1	-1.6	5.8	0.5	-15.2	-6.6	.
CO[C@@H]1CN(C)C(=O)c2cc(NC(=O)CC(F)(F)F)ccc2OC[C@H](C)N(C(=O)C2CCOCC2)C[C@H]1C	.	.	-6.3	.	.	.
CCc1nnc(NC(=O)c2ccc(-c3ccccc3Cl)o2)s1	.	.	.	.	-28.7	53.2*
O=C(Nc1ccc2nc(C3CC3)n(Cc3ccc(F)cc3)c(=O)c2c1)c1ccco1	.	.	.	.	-19.7	16.1
O=C(CNS(=O)(=O)c1c(Cl)cccc1Cl)OCC(=O)c1ccc[nH]1	-2.5	-4.0	-2.7	75.1*	4.8	-4.8
CCS(=O)(=O)N1CCCCN2[C@H](CO)[C@@H](c3ccc(-c4cccc(C#N)c4)cc3)[C@@H]2C1	.	.	.	-1.5	.	.
CC(=O)Nc1cc2c(cc1[N+](=O)[O-])-c1ccc(F)cc1C2	2.7	1.2	-9.6	-16.9	0.8	51.9*
O=C(Nc1ccc2nc(-c3ccco3)[nH]c2c1)c1ccco1	37.1*	.	.	-39.1	-38.5	32.2

High-throughput results deposited in PubChem by Broad Institute.
